Source: PubChem BioAssay (National Center for Advancing Translational Sciences (NCATS))
Compounds with a hit are over-represented: about 4.6% of the library has one in this group of screens.
D1 potentiator: enhances dopamine response at the human D1 receptor; P21728; HEK293 TREx D1 cells, calcium flux, dopamine EC20 potentiation; potentiation, % at 10 µM; hit rate 0.036% among 360,000; in the data active = potentiation above about 30%; also: 0% is about no effect
TRHR PAM: allosterically enhances the human TRH receptor | P34981 | TRHR cells, fluo-8 calcium fluorescence, EC20 TRH enhancement | enhancement, % at 2 µM | hit rate 0.66% among 360,000; in the data active = enhancement above about 30%; also: 0% is about no effect
Target sequence (P34981 whole entry, looked up): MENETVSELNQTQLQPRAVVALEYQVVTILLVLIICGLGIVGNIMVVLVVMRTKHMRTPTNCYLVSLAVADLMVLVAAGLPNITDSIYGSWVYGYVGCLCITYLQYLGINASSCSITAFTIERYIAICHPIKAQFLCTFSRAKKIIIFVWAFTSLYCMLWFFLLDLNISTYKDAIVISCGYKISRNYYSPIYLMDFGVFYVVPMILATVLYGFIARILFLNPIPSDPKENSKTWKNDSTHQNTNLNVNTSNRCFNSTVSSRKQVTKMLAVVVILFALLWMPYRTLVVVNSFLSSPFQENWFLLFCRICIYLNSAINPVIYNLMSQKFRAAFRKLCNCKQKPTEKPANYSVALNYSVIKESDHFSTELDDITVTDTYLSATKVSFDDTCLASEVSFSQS
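Enhancer read-out: after compound pinning and an initial kinetic agonist-mode read, an EC20 of TRH (10 nM final) was injected and fluo-8 calcium signal (Ex 480/Em 530) followed at 1 s/cycle for 100 cycles in TRHR-expressing cells.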
D1 antagonist: antagonists of human D1 dopamine receptor | P21728 | HEK293 TREx D1 cells, calcium flux, dopamine EC80; active compounds read low | activity change, negative = inhibition, % at 10 µM | hit rate 3.2% among 360,000; in the data active = activity change below about -30%; also: % is scaled to controls: 0 for no effect and ±100 for the full control effect
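Cells carrying a force-coupled, tetracycline-inducible human D1 receptor report calcium flux. Each well gets a 10 s baseline, compound with 180 s monitoring, then an EC80 dopamine stimulus with a second 180 s kinetic read.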
D1 agonist: human D1 receptor agonism; P21728; HEK293 T-REx D1 cells, calcium flux, agonist mode; activation, % at 2 µM; hit rate 1% among 360,000; also: 0% is about no effect
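Tetracycline-induced HEK293 TREx D1 cells, force-coupled to calcium signalling, were dye-loaded with a no-wash calcium kit. Compound was pin-added after a 10 s baseline. Fluorescence was read kinetically at 1 cycle/s for 180 s, with calcium rises flagged as agonism.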
TRHR agonist: agonists of human TRH receptor; P34981; TRHR cells, calcium flux fluo-8, FDSS agonist mode; activation, % at 2 µM; hit rate 0.18% among 360,000; AID 493084; also: 0% is about no effect
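Agonist-mode FDSS calcium read (Ex 480/Em 530, 1 s cycles) in 1536-well TRHR cells with fluo-8 dye, after 10-cycle baseline and 23 nL compound addition; TRH at EC20 (10 nM final) added afterwards for the enhancer phase.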
Numbers without * were called inactive. Rule as the data show it, unless noted: active = activation above about 30%; inactive = the rest.

For Cc1ccc2nc(-c3ccc(N4C(=O)CC(N5CCN(CCO)CC5)C4=O)cc3)sc2c1 (stereo unspecified) the results were D1 potentiator -4.4, TRHR PAM -3.9, D1 antagonist -35.9*, D1 agonist 4.8 and TRHR agonist 0.7.
CCOc1ccc(NC(=O)c2cc(OC)nc3ccccc23)cc1 was read as D1 potentiator -4.6, TRHR PAM -2.8, D1 antagonist -12.1, D1 agonist 1.5 and TRHR agonist -1.0.
CC1(C)CC(NC(=O)C(F)(F)F)CC(C)(C)N1OC(=O)c1ccco1 was read as D1 potentiator -7.0, TRHR PAM -2.8, D1 antagonist -3.2, D1 agonist 3.6 and TRHR agonist 0.5.
For COC(=O)c1cc(NC(=O)Nc2ccc3snnc3c2)cc(C(=O)OC)c1 the results were D1 potentiator -3.7, TRHR PAM 3.3, D1 antagonist -13.4, D1 agonist 6.8 and TRHR agonist 0.1.
For O=C(Nc1ccc(Br)cc1)c1ccc(N2C(=O)C3CCCCC3C2=O)cc1 (stereo unspecified) the results were D1 potentiator -6.1, TRHR PAM 2.5, D1 antagonist -36.6*, D1 agonist 3.9 and TRHR agonist 1.3.
For CCN(C(=O)COC(=O)c1ccc(C)c(S(=O)(=O)N2CCOCC2)c1)C1CCS(=O)(=O)C1 (stereo unspecified) the results were D1 potentiator 0.5, TRHR PAM -1.4, D1 antagonist 2.3, D1 agonist 0.6 and TRHR agonist 0.8.
CCCCCOC(=O)C1=C(C)NC(=O)NC1c1ccccc1 (stereo unspecified) was read as D1 potentiator -4.2, TRHR PAM -3.6, D1 antagonist -35.9*, D1 agonist 3.2 and TRHR agonist -0.5.
`Cc1cc(NS(=O)(=O)c2ccc(NC(=O)COc3ccc(Br)cc3C)cc2)no1` gave D1 potentiator -1.1, TRHR PAM 3.6, D1 antagonist 4.1, D1 agonist 1.2 and TRHR agonist -1.1.
Screening CCC(NC(=S)NCc1ccc(F)cc1)c1ccc(C)cc1 (stereo unspecified) returned D1 potentiator -1.1, TRHR PAM -2.4, D1 antagonist -2.7, D1 agonist 59.8* and TRHR agonist 3.8.
Screening Cc1cc(NC(=O)CCSc2nc(-c3ccco3)cc(C(F)(F)F)n2)no1 returned D1 potentiator -4.0, TRHR PAM -1.1, D1 antagonist -13.0, D1 agonist 54.9* and TRHR agonist -0.1.
Screening CCOc1cc(CNCC(C)C)cc(Cl)c1OCc1ccccc1 returned D1 potentiator 18.4, TRHR PAM -4.4, D1 antagonist 9.0, D1 agonist 47.3* and TRHR agonist 0.5.
Screening Cc1cccc(C)c1NC(=O)c1ccc2c(c1)N(Cc1cccc(Cl)c1)C(=O)c1ccccc1S2=O (stereo unspecified) returned D1 potentiator -5.2, TRHR PAM 33.0*, D1 antagonist 6.4, D1 agonist 13.8 and TRHR agonist -1.7.
`COc1cccc(/C=C/C(=O)NNC(=O)c2ccncc2)c1OC` gave D1 potentiator -2.5, TRHR PAM -0.6, D1 antagonist -38.6*, D1 agonist 100.1* and TRHR agonist 0.1.
OC(CNCc1ccncc1)c1ccccc1 (stereo unspecified) was read as D1 potentiator -2.0, TRHR PAM 11.3, D1 antagonist -1.8, D1 agonist 6.1 and TRHR agonist 2.3.
c1ccc(SCCOCCN2CCc3ccccc3C2)cc1 was read as D1 potentiator -9.3, TRHR PAM 6.4, D1 antagonist -47.8*, D1 agonist 3.4 and TRHR agonist -0.3.
For CCN(CC(=O)N1CCCCCC1)S(=O)(=O)c1ccc(C)cc1 the results were D1 potentiator -3.5, TRHR PAM -9.5, D1 antagonist -7.8, D1 agonist 0.5 and TRHR agonist -0.1.
`CCCCNC(=S)Nc1ccc([N+](=O)[O-])cc1` gave D1 potentiator -6.2, TRHR PAM -8.9, D1 antagonist -33.0*, D1 agonist 19.4 and TRHR agonist 0.6.
Screening Cc1cc(C)cc(OCC(=O)N/N=C/c2ccc([N+](=O)[O-])o2)c1 returned D1 potentiator -9.9, TRHR PAM 3.7, D1 antagonist -37.8*, D1 agonist 0.1 and TRHR agonist 0.6.
CCCCCCCCCCCCCCCC(=O)OC(CC(=O)O)C[N+](C)(C)C (stereo unspecified) was read as D1 potentiator -7.2, TRHR PAM -10.6, D1 antagonist -33.7*, D1 agonist 74.5* and TRHR agonist 0.1.
Screening Cc1ccc(NC(=O)CNC(=O)N2CC(=O)Nc3ccccc32)cc1F returned D1 potentiator -9.6, TRHR PAM -4.1, D1 antagonist -2.4, D1 agonist 2.6 and TRHR agonist 0.5.
Screening COc1cc2cc(C(=O)NCCc3ccccc3)[nH]c2cc1OC returned D1 potentiator 0.5, TRHR PAM 7.7, D1 antagonist 3.2, D1 agonist 0.0 and TRHR agonist -1.1.
COc1ccc(CCNC(=O)CSc2nc3ccccc3c3nc(CCN4CCCCC4)nn23)cc1OC was read as D1 potentiator -6.6, TRHR PAM 24.1, D1 antagonist -24.6, D1 agonist 0.3 and TRHR agonist 0.0.
CCOC(=O)C1CCN(c2nc3ccccc3nc2C(C#N)C(=O)NCCc2ccccc2)CC1 (stereo unspecified) was read as D1 potentiator -1.4, TRHR PAM -9.2, D1 antagonist -30.5*, D1 agonist 0.4 and TRHR agonist 3.4.
`O=C(CCNS(=O)(=O)c1c(Cl)cccc1Cl)OCC(=O)c1ccccc1F` gave D1 potentiator -6.8, TRHR PAM 1.9, D1 antagonist 3.8, D1 agonist 21.3 and TRHR agonist -0.6.
Screening COc1cccc(N2CCN(C(=O)CCn3nc(C)c(S(=O)(=O)N4CCCC4)c3C)CC2)c1 returned D1 potentiator 0.1, TRHR PAM 5.8, D1 antagonist -1.9, D1 agonist -0.2 and TRHR agonist -1.5.
For CN1N=C2c3ccccc3CCC2C1c1ccc(C(F)(F)F)cc1 (stereo unspecified) the results were D1 potentiator 0.9, TRHR PAM 0.4, D1 antagonist -82.4*, D1 agonist 3.6 and TRHR agonist -0.1.
For O=C(/C(C=Nc1ccc(F)cc1)=C(/O)c1ccco1)C(F)(F)F the results were D1 potentiator -6.7, TRHR PAM -5.7, D1 antagonist 6.2, D1 agonist 0.9 and TRHR agonist 0.2.
COc1ccc(CNC(=S)Nc2ccccc2)cc1Cl was read as D1 potentiator -3.2, TRHR PAM -2.9, D1 antagonist -4.7, D1 agonist 5.2 and TRHR agonist 0.6.
Screening CC(=O)Nc1ccc(NC(=O)C2CCCN2S(=O)(=O)c2cccc3nsnc23)cc1 (stereo unspecified) returned D1 potentiator -0.9, TRHR PAM 9.6, D1 antagonist 5.1, D1 agonist -1.3 and TRHR agonist 0.4.
`CC(OC(=O)Cc1cccc(C(F)(F)F)c1)C(=O)Nc1ccc(Cl)cn1` (stereo unspecified) gave D1 potentiator -4.8, TRHR PAM 0.2, D1 antagonist -2.3, D1 agonist 5.0 and TRHR agonist -0.5.
